Structures are written as SMILES. Out of some 1,500 compounds screened, about 890 (59%) were called active.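 How the source made its calls: active means inhibition of the choline-evoked signal at any tested dose together with a fitted dose-response curve; inactive means no inhibition at any dose or no curve.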 The set was probably picked from earlier hits. Only a sample is shown. Entries with a potency or affinity are not part of this list.

The target in this test is High affinity choline transporter 1 (Homo sapiens) (UniProt Q9GZV3). Put plainly: CHT inhibitors, dose response, cell-based, 5-point CRC, membrane potential dye (AID 504840).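 Further: 0% = buffer-only response and 100% = EC90 choline response.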 Conditions: HEK293-CHT, choline-induced depolarization, CHT with LV-to-AA double alanine mutation; series mostly up to 37 µM; inhibition: at the top concentration.
Sequence of High affinity choline transporter 1 (Homo sapiens) (Q9GZV3 whole entry, looked up): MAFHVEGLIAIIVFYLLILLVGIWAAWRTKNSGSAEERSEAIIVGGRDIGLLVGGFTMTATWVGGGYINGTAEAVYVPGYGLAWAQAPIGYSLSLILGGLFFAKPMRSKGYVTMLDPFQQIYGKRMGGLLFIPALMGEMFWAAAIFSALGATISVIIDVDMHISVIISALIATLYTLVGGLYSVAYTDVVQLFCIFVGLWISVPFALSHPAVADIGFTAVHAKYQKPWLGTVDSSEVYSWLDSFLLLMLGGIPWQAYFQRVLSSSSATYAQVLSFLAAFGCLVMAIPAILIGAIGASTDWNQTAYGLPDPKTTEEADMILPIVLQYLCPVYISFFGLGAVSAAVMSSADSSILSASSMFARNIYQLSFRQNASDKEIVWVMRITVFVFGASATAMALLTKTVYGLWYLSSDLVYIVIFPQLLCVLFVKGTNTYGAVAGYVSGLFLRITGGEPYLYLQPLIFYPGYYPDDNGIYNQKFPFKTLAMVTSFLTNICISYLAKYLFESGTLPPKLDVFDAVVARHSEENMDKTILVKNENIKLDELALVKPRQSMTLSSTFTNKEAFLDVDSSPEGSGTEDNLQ
Turning to `Cc1ccc(SCC2(O)CCN(C(=O)c3ccc(Cl)cc3)CC2)cc1`, the “inhibition” value is 14.9% (inactive).
For `O=C(Cc1ccccc1F)c1ccc(O)cc1O` the value was 51.5% (inactive); for `Cc1sc(NC(=O)c2ccco2)nc1-c1ccccc1`, 57.1% (inactive).
For `O=c1c2ccccc2nc(-c2ccccc2)n1Cc1ccco1` the value was 22.4% (inactive).
The result for `CC1CCCCN1C(=O)c1ccc(C(=O)Nc2ccc(F)cc2)cc1` (stereo not drawn) reads 50.5% (inactive).
Consider `O=C(CCc1ccccc1)NNC(=S)NC(=O)c1ccc(Cl)cc1`, for which the “inhibition” value was 27.5% (inactive).
The result for `COc1cccc(N2C(=O)N(c3ccccc3)C3CS(=O)(=O)CC32)c1` (stereo not drawn) reads 23.3% (inactive).
For `CCCCCn1c(=O)[nH]c2cc(C(=O)NCCCN3CCCCC3CC)ccc2c1=O` (stereo not drawn) the value was 58.5% (inactive); for `CCN(CC)CCCN1C=C2C(=O)C(C)(OC(=O)CCC(=O)OC)C(=O)C=C2C=C1C1CC1` (stereo not drawn), 59.8% (inactive).
The result for `CC(Oc1ccc2ccccc2c1)C(=O)NNC(=S)NC(=O)c1ccco1` (stereo not drawn) reads 21.3% (inactive); that for `Cc1ccc(OCC(=O)NNC(=S)NC(=O)C(C)(C)C)c(Br)c1`, 49.2% (inactive); that for `CCCCCc1cc(=O)oc2c(C(CCN3CCCCC3)c3cc(OC)c(OC)c(OC)c3)c(OC)cc(OC)c12` (stereo not drawn), 64.2% (inactive).
Consider `COc1cc(CN(C)Cc2cc(=O)n3ccsc3n2)ccc1OC(F)F`, for which the “inhibition” value is 20.5% (inactive).
For `COc1ccc(CNC(=O)[C@H](C)NC(=O)N2CCn3c2nc2ccccc23)cc1` the value was 45.6% (inactive); for `O=C(Cn1nc(C(F)(F)F)c2c1CCC2)NCc1ccc(F)cc1`, 29.8% (inactive); for `CC(/C=C1\NC(=S)NC1=O)=C\c1ccccc1`, 14.5% (inactive).
Take `CN1CCN(C(=O)CCN2C(=O)/C(=C/c3cccc(Br)c3)SC2=S)CC1`: the “inhibition” value is 38.4% (inactive).
As to `O=C(O)CN1C(=O)/C(=C/C=C/c2ccccc2)SC1=S`, the “inhibition” value was 43% (inactive).
As to `CN1CCN(C(=O)CCN2C(=O)S/C(=C/c3ccc(Cl)cc3)C2=O)CC1`, the “inhibition” value was 50.5% (inactive).
For `CC(=O)NC(CC(=O)NCCN1C(=O)S/C(=C\c2ccccc2)C1=O)c1ccccc1` (stereo not drawn) the value was 41.9% (inactive); for `COc1ccc(/C=C2/SC(=S)N(CCCC(=O)N3CCN(C)CC3)C2=O)cc1`, 30.2% (inactive).
For `CCC(C(=O)N1CCOCC1)n1c(C(=O)OC)cc2occc21` (stereo not drawn) the value was 11.2% (inactive).
For `Cc1nc(SCC(=O)NC(=O)NCc2ccccc2)nc(C)c1C` the value was 27.6% (inactive); for `C=CCn1c(SCC(=O)NC(=O)NC2CCCC2)nnc1C1CCCCC1`, 22.3% (inactive).
Take `CC(=O)Nc1cc(NC(C)=O)cc(C(=O)OC(C)C(=O)Nc2ccc(S(=O)(=O)N3CCCC3)cc2)c1` (stereo not drawn): the “inhibition” value was 55.2% (inactive).
The result for `CN(c1cccc(NC(=O)Nc2cccc(Cl)c2)c1)S(C)(=O)=O` reads 39.9% (inactive); that for `CC(=O)Nc1cccc(C(=O)OC(C)C(=O)Nc2ccc(S(=O)(=O)N3CCCC3)cc2)c1` (stereo not drawn), 48.4% (inactive).
For `CC1CCC(NC(=O)CCn2ccc3cc(S(=O)(=O)N4CCCC4)ccc32)CC1` (stereo not drawn) the value was 51.3% (inactive); for `CC1CCCCC1NC(=O)c1ccc2c(c1)[nH]c(=O)n2C1CCCC1` (stereo not drawn), 58.6% (inactive); for `Cc1ccc(S(=O)(=O)N2CCCCC2)cc1NC(=O)CSc1nncn1-c1ccccc1`, 63.5% (inactive).
The result for `Cc1cc(C)n2c(SCC(=O)NC3CCCCC3C)nnc2n1` (stereo not drawn) reads 2.51% (inactive).
`CCCc1nc2oc3c(NCC4CCCO4)ncnc3c2c2c1COC(C)(C)C2` (stereo not drawn): the “inhibition” value is 65.7% (inactive).
`CCCN(CCC)Cc1c(C(=O)N/N=C/C(C)=C\c2ccco2)nnn1-c1nonc1N`: the “inhibition” value is 32.6% (inactive).
The result for `COc1ccccc1C(=O)NC1CCN(C(=S)NCCc2ccccc2)CC1` reads 26.5% (inactive).
The result for `Cc1ccc(OCC(O)Cn2c(=N)n(Cc3ccccc3)c3ccccc32)cc1` (stereo not drawn) reads 70.7% (inactive).
For `COc1ccc(OCC(O)Cn2c(=N)n(Cc3ccccc3)c3ccccc32)cc1` (stereo not drawn) the value was 70.1% (inactive); for `Cc1ccc(/C=C2\SC(=S)N(c3c(C)n(C)n(-c4ccccc4)c3=O)C2=O)cc1`, 46.4% (inactive).
Turning to `Cc1ccc(S(=O)(=O)NC2=C(N3CCN(Cc4ccccc4)CC3)C(=O)c3ccccc3C2=O)cc1`, the “inhibition” value was 32.5% (inactive).
The result for `COc1cc(/C=C2/S/C(=N/S(=O)(=O)Cc3ccccc3)NC2=O)c([N+](=O)[O-])cc1OC` reads 47.3% (inactive).
With `COc1ccc(NC(=O)CSc2nccn2Cc2ccccc2)cc1`, the “inhibition” value is 46.5% (inactive).
As for `CCN(C(=O)c1cc2c(=O)n3ccccc3nc2n1CCCOC)C1CCCCC1`, the “inhibition” value is 37.4% (inactive).
For `O=C(NCCCn1ccnc1)C(=O)c1cn(CC(=O)N2CCCCCC2)c2ccccc12`, the “inhibition” value is 57.4% (inactive).
On to `O=C(c1cn(-c2ccccc2)nc1-c1ccc(Cl)cc1)N1CCOCC1`, for which the “inhibition” value was 15.1% (inactive).
With `N/C(=N\O)c1ccc(N2CCN(c3ncccc3C(F)(F)F)CC2)nc1`, the “inhibition” value is 45.6% (inactive).
The result for `O=S(=O)(NCc1csc(-c2cccs2)n1)c1ccc(Cl)cc1` reads 32.1% (inactive).
The result for `Cc1ccc(S(=O)(=O)N2[C@@H](c3ccc(F)cc3)C(C(=O)O)=CC[C@H]2c2ccc(C(C)C)cc2)cc1` reads 40.1% (inactive); that for `CCOc1ccc([C@@H]2CC=C(C(=O)O)[C@H](c3cccc(Cl)c3)N2S(=O)(=O)c2ccc(C)cc2)cc1`, 9.24% (inactive).
The result for `CCn1c(N2CCN(S(=O)(=O)c3ccc(Cl)cc3)CC2)nc2ccccc21` reads 55.8% (inactive); that for `COc1ccccc1OCC(=O)NCCS(=O)(=O)N1CCN(c2ccccc2)CC1`, 27.9% (inactive).
On to `CCCCn1c(SCC(=O)Nc2cccc(OC)c2)nc2ccc(N3CCOCC3)cc2c1=O`, for which the “inhibition” value was 38.3% (inactive).
The result for `CCOC(=O)c1ccc(CC(=O)c2ccc(O)cc2O)o1` reads 31.9% (inactive); that for `CCCc1cc(C(=O)Cc2ccc(F)cc2)c(O)cc1O`, 51.2% (inactive); that for `Cc1ccc(-n2c(C)cc(=O)cc2C)c(C)c1`, 44.1% (inactive).
The result for `CCCOc1ccc(C(=O)NNC(=S)NC(=O)c2ccco2)cc1` reads 59.3% (inactive).
For `CC[C@H](C)[C@H](NC(=O)c1ccc(Cl)cc1)C(=O)OCC(=O)c1ccc2c(c1)NC(=O)CO2` the value was 37% (inactive); for `CCCCNC(=O)/C(C#N)=C/c1ccc(-c2ccc(S(=O)(=O)N3CCOCC3)cc2)o1`, 27.3% (inactive); for `CC(NC(=O)/C(C#N)=C/c1ccc([N+](=O)[O-])o1)c1ccccc1` (stereo not drawn), 49.6% (inactive).
On to `Cc1ccc(N=Cc2cc(Cc3ccccc3Cl)cc([N+](=O)[O-])c2O)c(O)c1`, for which the “inhibition” value is 43.4% (inactive).
The result for `CN1C[C@@H]2C(c3ccc(C(F)(F)F)cc3)C3(c4cccnc4)CC2(C3)[C@H]1c1ccccc1` (stereo partly drawn) reads 37.1% (inactive); that for `COc1cc(C(CCN2CCCCC2)c2c(OC)cc(OC)c3c(-c4ccccc4)cc(=O)oc23)cc(OC)c1OC` (stereo not drawn), 59.1% (inactive).
The result for `CCN(CC(=O)NCc1cccs1)S(=O)(=O)c1ccc(C(C)C)cc1` reads 51.1% (inactive); that for `Cc1ccc(C(=O)CSc2n[nH]c(-c3ccco3)n2)cc1C`, 36.4% (inactive); that for `COCCCn1c(SCC(=O)Nc2sc3c(c2C#N)CCCC3)nnc1-c1ccncc1`, 26.6% (inactive).

As a reminder, the inhibition is the change of the read-out against control, counted positive when it falls.
